Where “and” joins values, the source holds several entries; their conditions need not be identical. Equal values may be shown once. Screen size: about 190,000 compounds; about 6,900 (3.6%) were called active. Many of the other results were omitted from the sample, so actives are more common in it than they were. Values without a mark were called inactive. Rule as the data show it: active = inhibition above about 50%; inactive = the rest.
The compounds below were run against Huntingtin (Homo sapiens) (UniProt P42858) (assay: mutant huntingtin-calmodulin interaction inhibitors – biochemical, AlphaScreen, primary screen (AID 1671202;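 also: 0% = both proteins with DMSO and 100% = one protein alone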)). Conditions: AlphaScreen His-mHTT/GST-CaM binding, luminescence; at 15 µM, hits give high values.
Huntingtin (Homo sapiens), sequence (P42858 whole entry, looked up, stated change not applied): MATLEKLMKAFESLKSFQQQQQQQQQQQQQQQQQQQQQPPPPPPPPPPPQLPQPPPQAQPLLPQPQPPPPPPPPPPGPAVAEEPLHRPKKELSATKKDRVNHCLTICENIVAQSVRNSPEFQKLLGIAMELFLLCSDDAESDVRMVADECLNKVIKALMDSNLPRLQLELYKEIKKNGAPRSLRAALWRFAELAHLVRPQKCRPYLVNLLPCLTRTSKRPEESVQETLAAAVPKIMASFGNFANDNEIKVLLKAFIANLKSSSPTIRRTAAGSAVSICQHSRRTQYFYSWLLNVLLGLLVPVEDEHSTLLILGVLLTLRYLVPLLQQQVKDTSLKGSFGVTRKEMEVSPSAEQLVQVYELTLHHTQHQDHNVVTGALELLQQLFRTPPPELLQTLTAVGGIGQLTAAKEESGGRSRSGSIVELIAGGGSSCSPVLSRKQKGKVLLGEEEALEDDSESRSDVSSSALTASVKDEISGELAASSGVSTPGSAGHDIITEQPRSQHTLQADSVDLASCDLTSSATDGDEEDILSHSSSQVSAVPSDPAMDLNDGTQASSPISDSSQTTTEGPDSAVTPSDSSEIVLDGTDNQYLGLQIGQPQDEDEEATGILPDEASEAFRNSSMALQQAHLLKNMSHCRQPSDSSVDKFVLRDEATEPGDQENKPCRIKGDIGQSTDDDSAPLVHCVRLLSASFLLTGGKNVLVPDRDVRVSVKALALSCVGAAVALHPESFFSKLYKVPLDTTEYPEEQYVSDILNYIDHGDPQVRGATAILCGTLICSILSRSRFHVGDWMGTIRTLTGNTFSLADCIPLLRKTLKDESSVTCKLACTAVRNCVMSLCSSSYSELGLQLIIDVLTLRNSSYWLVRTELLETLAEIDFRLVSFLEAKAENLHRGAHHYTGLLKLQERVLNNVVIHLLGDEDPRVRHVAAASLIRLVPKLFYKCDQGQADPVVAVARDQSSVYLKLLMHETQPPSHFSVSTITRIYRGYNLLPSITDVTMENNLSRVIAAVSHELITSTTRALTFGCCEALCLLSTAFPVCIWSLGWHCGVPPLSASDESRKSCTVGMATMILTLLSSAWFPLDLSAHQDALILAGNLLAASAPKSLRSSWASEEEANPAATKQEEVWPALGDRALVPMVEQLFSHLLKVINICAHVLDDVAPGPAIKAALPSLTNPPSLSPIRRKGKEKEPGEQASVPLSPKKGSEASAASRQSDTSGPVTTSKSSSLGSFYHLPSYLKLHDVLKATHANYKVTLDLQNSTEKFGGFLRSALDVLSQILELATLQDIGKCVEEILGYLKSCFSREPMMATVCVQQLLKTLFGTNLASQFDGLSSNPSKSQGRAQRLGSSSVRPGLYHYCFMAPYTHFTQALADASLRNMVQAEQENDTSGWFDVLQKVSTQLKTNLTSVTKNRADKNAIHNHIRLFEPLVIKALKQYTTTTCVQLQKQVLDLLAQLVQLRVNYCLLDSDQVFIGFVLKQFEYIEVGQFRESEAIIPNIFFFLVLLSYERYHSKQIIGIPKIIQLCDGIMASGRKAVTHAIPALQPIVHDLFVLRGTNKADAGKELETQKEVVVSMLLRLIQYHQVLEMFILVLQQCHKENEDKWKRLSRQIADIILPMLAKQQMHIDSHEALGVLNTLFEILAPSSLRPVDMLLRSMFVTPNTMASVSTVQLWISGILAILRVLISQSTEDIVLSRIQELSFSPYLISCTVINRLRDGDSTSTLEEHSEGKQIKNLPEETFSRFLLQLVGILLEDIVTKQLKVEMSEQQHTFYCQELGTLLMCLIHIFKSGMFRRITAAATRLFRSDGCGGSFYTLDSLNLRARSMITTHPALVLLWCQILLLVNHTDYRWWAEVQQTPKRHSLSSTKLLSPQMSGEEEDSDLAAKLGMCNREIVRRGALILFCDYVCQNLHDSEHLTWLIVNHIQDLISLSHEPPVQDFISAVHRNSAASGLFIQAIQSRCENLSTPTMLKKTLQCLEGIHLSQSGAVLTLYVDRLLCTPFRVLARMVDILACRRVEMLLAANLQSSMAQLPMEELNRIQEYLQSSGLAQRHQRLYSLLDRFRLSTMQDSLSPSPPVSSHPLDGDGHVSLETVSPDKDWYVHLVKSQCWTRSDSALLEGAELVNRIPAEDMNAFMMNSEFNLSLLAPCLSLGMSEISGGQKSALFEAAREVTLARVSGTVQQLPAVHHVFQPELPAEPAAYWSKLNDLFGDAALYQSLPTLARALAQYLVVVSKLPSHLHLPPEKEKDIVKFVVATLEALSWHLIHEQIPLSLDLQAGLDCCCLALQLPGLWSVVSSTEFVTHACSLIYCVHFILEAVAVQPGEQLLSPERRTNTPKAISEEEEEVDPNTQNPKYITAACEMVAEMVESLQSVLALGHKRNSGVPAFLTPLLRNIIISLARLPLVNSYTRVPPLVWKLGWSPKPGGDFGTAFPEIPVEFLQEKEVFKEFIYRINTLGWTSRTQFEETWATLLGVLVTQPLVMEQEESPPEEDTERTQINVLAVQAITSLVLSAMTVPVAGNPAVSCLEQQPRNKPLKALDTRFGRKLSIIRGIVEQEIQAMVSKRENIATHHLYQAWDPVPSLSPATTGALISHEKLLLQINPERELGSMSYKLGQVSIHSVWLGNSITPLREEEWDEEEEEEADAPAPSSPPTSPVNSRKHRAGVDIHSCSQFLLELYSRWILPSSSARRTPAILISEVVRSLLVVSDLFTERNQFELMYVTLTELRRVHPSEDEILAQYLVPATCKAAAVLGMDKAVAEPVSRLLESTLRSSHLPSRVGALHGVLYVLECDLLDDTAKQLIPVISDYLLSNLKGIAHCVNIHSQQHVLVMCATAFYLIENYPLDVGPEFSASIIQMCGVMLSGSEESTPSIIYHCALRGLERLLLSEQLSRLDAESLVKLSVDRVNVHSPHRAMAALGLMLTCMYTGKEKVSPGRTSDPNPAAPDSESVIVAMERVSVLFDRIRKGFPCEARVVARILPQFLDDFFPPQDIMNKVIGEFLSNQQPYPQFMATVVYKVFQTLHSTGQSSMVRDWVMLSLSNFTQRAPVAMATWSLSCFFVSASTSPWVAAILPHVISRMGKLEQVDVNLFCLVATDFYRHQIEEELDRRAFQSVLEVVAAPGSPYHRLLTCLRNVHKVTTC
Work on `CC1=C(C(=O)Nc2cccnc2)C(c2ccccn2)n2nc(SCc3ccccc3)nc2N1` (stereo not given) yielded an inhibition of 5%.
`CCOc1ccccc1Oc1c(C)oc2c(CN(CC)CC)c(O)ccc2c1=O` showed an inhibition of 3.7%.
With `O=C1CC[C@H](O)CCN1[C@H](CSc1ccc(Br)cc1)Cc1ccccc1` the inhibition was 24.2%.
`N#C/C(=C\c1ccc(F)cc1)c1nc(-c2cc3ccccc3oc2=O)cs1` was tested, and the inhibition was -8%.
`Cc1ccc(OCC(O)CNC2CCCCC2)cc1` (stereo not given) was tested, and the inhibition was -7.1%.
`CC(=O)c1cccc(N=Cc2cc([N+](=O)[O-])ccc2O)c1` showed an inhibition of 6%.
Compound `N#Cc1cccc(CN2CCC(=O)N([C@H](CO)c3ccccc3)CC2)c1` has an inhibition of 0.1%.
Work on `CCOc1ccc(CC(=O)N2CCCC3(C2)Nc2cccnc2NC3=NC2CCCC2)cc1` (stereo not given) yielded an inhibition of 11.4%.
Compound `O=C(NC(C(=O)N1CCCCC1)C12CC3CC(CC(C3)C1)C2)c1ccc(F)cc1` (stereo not given) has an inhibition of 2.5%.
Work on `Cc1ccc(CNC(=O)C2(C)CCCN(C(=O)CC(C)C)C2)cc1` (stereo not given) yielded an inhibition of -7.13%.
For `O=C(NC1CC1)C1CCN(c2nc3ccc(-c4ccccc4)nc3s2)CC1`, the inhibition was 0.8%.
For `O=C(CSc1ncn[nH]1)c1ccc(O)c(O)c1`, the inhibition was -5.2% and -1%.
For `COc1cc(NC(=O)c2noc3c2CCCC3)cc(OC)c1OC`, the inhibition was 1.68%.
Work on `CC(=O)c1sc(NC(=O)c2ccccc2[N+](=O)[O-])nc1C` yielded an inhibition of -19.4%.
Work on `CCC(C(=O)NCC(C)(O)CCSC)c1ccccc1` (stereo not given) yielded an inhibition of -4.2%.
With `O=C1OC(/C=C/c2cccc(Cl)c2Cl)=NC/1=C\c1cccc([N+](=O)[O-])c1` the inhibition was 1%.
Work on `N#Cc1c(N=Cc2ccc(Br)cc2)sc2c1CCC2` yielded an inhibition of 23%.
For `CC(C)NC(=O)c1ccc(C(=O)NC(C)C)nc1`, the inhibition was 0.9%.
`CCN(CC)C(=O)CC(c1ccc2c(c1)OCO2)c1c(OC)cc(OC)c2c(-c3ccccc3)cc(=O)oc12` (stereo not given) was tested, and the inhibition was 74.9% (active).
`O=C(C=Cc1ccco1)NCC1COC2(CCCCC2)O1` (stereo not given) gave an inhibition of -5.5%.
`COc1ccc(C(=O)NCCc2nc3ccccc3n2Cc2ccccc2C)cc1OC` was tested, and the inhibition was 77% (active).
With `CC(=O)NCCc1csc(C2CCN(C(=O)C3(c4ccccc4)CC3)CC2)n1` the inhibition was 0.81%.
For `CCS(=O)(=O)NCc1nnnn1-c1ccc(F)c(F)c1`, the inhibition was -8.6%.
For `Cc1ccc(S(=O)(=O)Nc2ccccc2C(=O)NN)cc1`, the inhibition was 5.3%.
Compound `O=S(=O)(c1cccc(Cl)c1Cl)N1CCN(c2cc(N3CCCC3)ncn2)CC1` has an inhibition of 2.9%.
For `C=CCn1c(-c2ccccc2)csc1=Nc1ccc(O)cc1`, the inhibition was 69% (active).
Work on `Cc1cc(C)c(S(=O)(=O)N2CCCC2C(=O)NCCc2csc(C)n2)c(C)c1` (stereo not given) yielded an inhibition of -2.4%.
For `COc1ccc(C)cc1NC(=O)N1CCC2(CC1)Nc1cc(F)ccc1-n1cccc12`, the inhibition was 54% (active).
For `Cc1nnc2ccc(S(=O)(=O)N(Cc3ccccc3)c3ccc(F)cc3)cn12`, the inhibition was -2.4%.
`CC1=C(C(=O)Nc2ccc(C)cc2)C(c2cccc([N+](=O)[O-])c2)n2ncnc2N1` (stereo not given) was tested, and the inhibition was 7%.
In the case of `O=C(CCC(=O)N1CC2CCCN2c2ccccc21)NCCCN1CCCC1` (stereo not given), the inhibition was 71.5% (active).
With `CC1CC(=O)N(c2ccc(NC3CCCC(C)C3C)c([N+](=O)[O-])c2)C1=O` (stereo not given) the inhibition was 51% (active).
In the case of `O=S1(=O)c2ccc(Br)cc2OC[C@@H](Cc2ccccc2)N1Cc1cn(Cc2ccco2)nn1`, the inhibition was 5.1%.
`O=C(O)COc1ccccc1C(c1c[nH]c2ccccc12)c1c[nH]c2ccccc12` was tested, and the inhibition was 88.9% (active).
Compound `COc1cccc(N2CCN(C(=O)c3cccs3)C(C)C2=O)c1` (stereo not given) has an inhibition of -6.9%.
`Cc1nc2n(n1)C(c1ccc(Cl)cc1)C=C(c1ccc(Cl)cc1)N2` (stereo not given) was tested, and the inhibition was 31%.
With `O=[N+]([O-])c1ccc(N2CCN(S(=O)(=O)c3ccc(Br)s3)CC2)cc1` the inhibition was 7%.
With `CN1CC=C2C(C#N)=C(N)C(C#N)(C#N)C(c3ccc(F)cc3)C2C1` (stereo not given) the inhibition was 6%.
`CCCC(=O)N1CCN(c2nc3c(s2)c(C)nn3-c2ccc(F)cc2)CC1` showed an inhibition of 0.3%.
`CCCCC(=O)N1CCc2cc(OC)c(OC)cc2C1COc1ccc(C(=O)OC)cc1` (stereo not given) gave an inhibition of 18.4%.
Work on `CN(C)c1ccc(CCCNC(=O)C23CC4CC(CC(C4)C2)C3)cc1` yielded an inhibition of 1.3%.
Compound `O=C1/C(=C/c2cccs2)CC2CC1C/C(=C\c1cccs1)C2=O` has an inhibition of 31%.
`Cc1ccc(C2=NC3(CCCCC3)N(CC(=O)Nc3cccc(C)c3)C2=O)cc1` gave an inhibition of 0.12%.
Work on `O=C1OC(c2ccco2)=N/C1=C/c1ccc2c(c1)OCO2` yielded an inhibition of 29%.
`Cc1ccc(C(=O)N2CCN(c3nc(CN4CCCCC4)cs3)CC2)cc1F` gave an inhibition of 2%.
In the case of `CN(C)c1ccc(CN2CCc3nc(N4CCOCC4)ncc3C2)cc1`, the inhibition was 96.6% (active).
With `Cc1cccc(-c2csc3c(=O)n(Cc4ccc(F)cc4)cnc23)c1` the inhibition was -29.4%.
`COc1ccc(Cl)cc1C(=O)N1CCN(c2cccc(Cl)c2)CC1` showed an inhibition of -0.4%.
Compound `CC1C(=O)N(c2ccc(Br)cc2)CCN1C(=O)C1CCCC1` (stereo not given) has an inhibition of -6.1%.
`COc1cccc(C2C3=C(Nc4c2c(=O)n(C)c(=O)n4C)c2ccccc2C3=O)c1OC` (stereo not given) showed an inhibition of 27%.
In the case of `COc1ccc(OC)c2[nH]c(=O)c(CCNC(=O)c3ccc(C)c(C)c3)cc12`, the inhibition was 28%.
Compound `CCOc1ccc(NC(=O)C2CCC(N3C(=O)c4ccccc4C3=O)CC2)cc1` (stereo not given) has an inhibition of 2.4%.
With `Cc1ccc(Cl)cc1N1CCN(C(=O)Cn2nc(C(F)(F)F)c(Br)c2C)CC1` the inhibition was -5%.
`COc1ccc(NC(=O)C2CCN(c3cnn(C)c(=O)c3)CC2)c(OC)c1` showed an inhibition of 36.1%.
`COc1ccc(/C=C2\SC(=O)N(CN3CCOCC3)C2=O)cc1` showed an inhibition of -4%.
With `COc1ccc(S(=O)(=O)N=C2C=C(Br)C(=O)c3ccccc32)cc1` the inhibition was 31%.
For `O=C(CSc1ccc(C(F)(F)F)cc1[N+](=O)[O-])Nc1ccccc1Cl`, the inhibition was 8%.
`CC(=O)N1c2c(cc(Br)cc2S(=O)(=O)Nc2cccc([N+](=O)[O-])c2)CC1C` (stereo not given) showed an inhibition of 6%.
Compound `Cc1cc(C(=O)NCc2ccc(C)o2)c2cccc(-c3cccs3)c2n1` has an inhibition of -56.5%.
`CCCCOc1ccc(NC(=O)N(Cc2ccccn2)Cc2ccco2)cc1` was tested, and the inhibition was -0.5%.
With `Cc1ccc2[nH]cc(CCN3CC(C(=O)N4CCN(c5ccccc5)CC4)CC3=O)c2c1` (stereo not given) the inhibition was 45.4%.
`CCCC(=O)N1CCC2(C1)C(=O)Nc1ccccc12` (stereo not given) gave an inhibition of 0.5%.
`CCN(Cc1ccccc1)C(=O)c1sc2ccccc2c1Cl` showed an inhibition of -67.9%.
In the case of `CCCCN1CC(C)(C)[C@H](CC(=O)Nc2ccc(Br)cc2)C1=O`, the inhibition was -13.5%.
Work on `COc1c(S(=O)(=O)Nc2ccc(CC(=O)O)cc2)ccc(Cl)c1Cl` yielded an inhibition of -3%.
In the case of `COc1cc(CN2CCN(C/C=C/c3ccccc3)CC2)cc(Br)c1O`, the inhibition was 55.5% (active).
With `O=C(c1cccc2[nH]cc(CN3CCCC3)c12)N1CCN(c2ccccc2)CC1` the inhibition was 54.3% (active).
In the case of `CCOCCCNC(=O)N1CCC2(CC1)Nc1cc(F)ccc1-n1cccc12`, the inhibition was 64.6% (active).
For `COc1ccc(CCNc2nc(C)nc3sc(C)cc23)cc1OC`, the inhibition was 0%.
With `Cc1ccc(C2=CC(c3ccc(Br)cc3)n3ncnc3N2)cc1` (stereo not given) the inhibition was 7%.
With `Cc1nnc2cc(N3CCN(Cc4ccc(C(C)C)cc4)CC3)cnn12` the inhibition was 63.7% (active).
`Cc1ccc(S(=O)(=O)N2CCc3c(c(COc4ccccc4)nn3C)C2)cc1C` was tested, and the inhibition was 60.3% (active).
`O=C(Cc1c(C(=O)O)[nH]c2ccc(Cl)cc12)Nc1cccc(Cl)c1` was tested, and the inhibition was 14%.
In the case of `Oc1ccc(N=Nc2nccs2)c(O)c1`, the inhibition was 99.9% (active).
`Cc1cc2c(N3CCCC(C(=O)Nc4cccc(F)c4)C3)nccc2s1` (stereo not given) showed an inhibition of -8.41%.
For `O=[N+]([O-])c1ccc2c(c1)C1C=CCC1C(c1cccc(Br)c1)N2` (stereo not given), the inhibition was 72% (active).
`COc1ccc(N2CC(c3nnc(NC(=O)Cc4ccc(C)cc4)o3)CC2=O)cc1` (stereo not given) gave an inhibition of 2.93%.
Compound `CCC(NC(C)=O)c1cccc(Br)c1` (stereo not given) has an inhibition of -3.8%.
`CN(C)c1ccc(Br)c([N+](=O)[O-])c1` was tested, and the inhibition was 14.9%.
In the case of `Cc1ccccc1-n1nc2c(c1NC(=O)/C=C/c1ccco1)CSC2`, the inhibition was 98% (active).
In the case of `O=C(NCCc1ccccc1)c1ccc(I)cc1`, the inhibition was -3%.
Work on `CCc1ccc(CNC(=O)C2CC(=O)N(c3ccc4c(c3)CCN4C(C)=O)C2)cc1` (stereo not given) yielded an inhibition of -4.01%.
For `Cc1ccc(NC(=O)C2CC(=O)N(CCc3c[nH]c4ccc(Cl)cc34)C2)c(C)c1` (stereo not given), the inhibition was 65% (active).
`Cc1ccccc1N1CCN(C/C=C/c2ccccc2[N+](=O)[O-])CC1` gave an inhibition of 35.9%.
For `CC(=O)N1CCc2cc(N3CC(C(=O)Nc4cccc(F)c4)CC3=O)ccc21` (stereo not given), the inhibition was 90.3% (active).
In the case of `CCCCN(CC)C(=O)c1c[nH]c2ccc(S(=O)(=O)Nc3ccccc3F)cc2c1=O`, the inhibition was 14%.
For `CCOC(=O)c1ccc(OCC2c3cc(OC)c(OC)cc3CCN2C(=O)c2ccccc2OC)cc1` (stereo not given), the inhibition was 34.4%.
`CC1C(=O)N(Cc2cn(Cc3ccco3)nn2)CCS(=O)(=O)N1Cc1ccc(-c2cccc(CO)c2)cc1` (stereo not given) gave an inhibition of 30%.
`O=C(NC1CC2CC1N(C(=O)NCCc1ccccc1)C2)c1cccnc1` (stereo not given) was tested, and the inhibition was 0.1%.
For `CN1CCc2c(n(-c3ccccc3)c3ccccc23)C1=O`, the inhibition was 56.8% (active).
Compound `COc1ccc(NC(=O)C2=C(C)Nc3ncnn3C2c2cc(OC)c(OC)cc2OC)cc1` (stereo not given) has an inhibition of 0%.
With `COc1cc(OC)c(OC)cc1/C=C1N=C(/C=C/c2ccccc2)OC/1=O` the inhibition was -2%.
With `COc1ccc(-c2c(C)cc3oc(=O)cc(-c4ccccc4)c3c2C)cc1F` the inhibition was -2.4%.
`CC(C)N(c1snnc1N)C(C)C` gave an inhibition of -2.94%.
Compound `O=[N+]([O-])c1ccccc1/C=C/CN1CCC(O)CC1` has an inhibition of -1.3%.

— PubChem BioAssay AID1671202 (University of Kansas High Throughput Screening Laboratory, 2021)
